What was measured:
Experiment in all cases: fraction of 1-bp insertions among edited reads; higher = more 1-bp insertion outcomes
Settings in all cases: mESC; 2uM; 72 h treatment, harvest day 5
[1] = compound: CCn1c(=O)c(-c2ccc(Cl)cc2Cl)cc2cnc(Nc3ccc(N4CCNCC4)c(F)c3)nc21
[2] = compound: CNc1ccc([N+](=O)[O-])c(Nc2ccc3[nH]ncc3c2)n1
Rifapentine = compound: CO[C@H]1/C=C/O[C@@]2(C)Oc3c(C)c(O)c4c(O)c(c(/C=N/N5CCN(C6CCCC6)CC5)c(O)c4c3C2=O)NC(=O)/C(C)=C\C=C\[C@H](C)[C@H](O)[C@@H](C)[C@@H](O)[C@@H](C)[C@H](OC(C)=O)[C@@H]1C [Rifapentine]
[3] = compound: COc1ccccc1-c1cc(Nc2cccc(CS(N)(=O)=O)c2)ncn1
[4] = compound: C[C@@H]1CN(CC(=O)Nc2ccc3c(c2)Cc2cccc(-c4cc(=O)cc(N5CCOCC5)o4)c2S3)C[C@H](C)O1
[5] = compound: Cc1cc(C)nc(SCC(=O)Nc2ncc(Cc3cccc4ccccc34)s2)n1
[6] = compound: Cc1ccc(C(=O)NCCCCCC(=O)Nc2ccccc2N)cc1
[7] = compound: Cc1cccc(CC(=O)N2CCc3c2ccc(-c2cn(C)c4ncnc(N)c24)c3F)n1
[8] = compound: NC(=O)c1ccc2nc(-c3ccc(Oc4ccc(Cl)cc4)cc3)[nH]c2c1 [Chk 2 inhibitor II (BML-277)]
Tucidinostat (Chidamide) = compound: Nc1cc(F)ccc1NC(=O)c1ccc(CNC(=O)/C=C/c2cccnc2)cc1 [Tucidinostat (Chidamide)]

| Target | fraction of 1-bp insertions among edited reads [1] | fraction of 1-bp insertions among edited reads [2] | fraction of 1-bp insertions among edited reads (Rifapentine) | fraction of 1-bp insertions among edited reads [3] | fraction of 1-bp insertions among edited reads [4] | fraction of 1-bp insertions among edited reads [5] | fraction of 1-bp insertions among edited reads [6] | fraction of 1-bp insertions among edited reads [7] | fraction of 1-bp insertions among edited reads [8] | fraction of 1-bp insertions among edited reads (Tucidinostat (Chidamide)) |
| --- | --- | --- | --- | --- | --- | --- | --- | --- | --- | --- |
| 42.0 (DMSO control at this site: 1-bp insertion 0.145, MH deletion 0.655, edited 0.132) GGGCTAAACCTATGAGCACAGTAGAACTAAGGGTGGGTGGTGTAGCTAAAGAACTTGACCA | 0.133 | 0.175 | 0.139 | 0.162 | 0.436 | 0.149 | 0.138 | 0.158 | 0.15 | 0.203 |
| 28.0 (DMSO control at this site: 1-bp insertion 0.035, MH deletion 0.77, edited 0.142) TGGTTCTTCCTTTGTAGAGAGTGTTCATCTGGGAATCTGGGACTTGGATGAGACAATCATT | 0.029 | 0.0402 | 0.0344 | 0.0432 | 0.078 | 0.0369 | 0.0388 | 0.0456 | 0.0349 | 0.0493 |
| 31.0 (DMSO control at this site: 1-bp insertion 0.315, MH deletion 0.329, edited 0.026) ACCTCCACAGGCTGGGTGGCCCGGAGGCTGGGCGGCCCGGAGGCTGGGCTGGGCGAGTATC | 0.115 | 0.185 | 0.232 | 0.192 | – | 0.196 | 0.214 | – | – | 0.0994 |
| 15.0 GCGCCTCCAATGACCCAGTGGGATCCTACTCCATAATGGGATCCTGGGGATTCCTCGCTCC | – | – | 0.167 | – | – | 0.185 | 0.19 | – | – | 0.158 |
| 2.0 (DMSO control at this site: 1-bp insertion 0.364, MH deletion 0.356, edited 0.125) GGTGCCCCCGAGACCTACGCGAACCGAAATCGATGTCCGGTGCGCAAGCAGGGCTGGCGTC | 0.368 | 0.43 | 0.334 | 0.457 | 0.745 | 0.397 | 0.451 | 0.471 | 0.378 | 0.433 |
| 5.0 (DMSO control at this site: 1-bp insertion 0.214, MH deletion 0.567, edited 0.105) CGCTGACCCGAGACCTACGCGAACCGAAATCGGCGACCGGTGCGCAAGCAGGGCTGGCGTC | 0.179 | 0.261 | 0.208 | 0.267 | 0.477 | 0.232 | 0.217 | 0.252 | 0.208 | 0.257 |
| 3.0 (DMSO control at this site: 1-bp insertion 0.109, MH deletion 0.149, edited 0.09) TGCTAGCGCCCCCACAAAGCGGACCAGCCAGCACTATAGGGAATAAGGCCAACTTGCACCC | 0.126 | 0.124 | 0.133 | 0.13 | 0.244 | 0.144 | 0.112 | 0.15 | 0.121 | 0.123 |
| 41.0 (DMSO control at this site: 1-bp insertion 0.022, MH deletion 0.754, edited 0.115) AAAGAGACAGCAGGTATGAATCCATCTTCCTGACCCTTGGGACCAGCCGGGGCAGTGAAGC | 0.0239 | 0.0181 | 0.018 | 0.0187 | 0.0495 | 0.0288 | 0.0318 | 0.0382 | 0.0265 | 0.0195 |
| 38.0 (DMSO control at this site: 1-bp insertion 0.063, MH deletion 0.487, edited 0.17) GGGCTGGGTGCTAAAATGAGGAGCTCCAAGAAGACTGAGGTGAACCTGGAGGCCCCTGAGC | 0.0578 | 0.0482 | 0.0681 | 0.0731 | 0.178 | 0.0549 | 0.0526 | 0.0567 | 0.0523 | 0.0633 |

Reference: the supplement of paper PMC8387472
